The structures appear in SMILES notation.

Holding throughout (type): functional
The test system of test [1] is Plasmodium falciparum. Nature of the test: GSK_TCMDC: Inhibition of Plasmodium falciparum 3D7 in whole red blood cells, using parasite LDH activity as an index of growth. Test compounds present at 2uM.
The subject of test [2] is Plasmodium falciparum. Nature of the test: GSK_TCMDC: Inhibition of Plasmodium falciparum Dd2 in whole red blood cells, using parasite LDH activity as an index of growth. Test compounds present at 2uM.
Another test concerns HepG2. The test is described as follows: GSK_TCMDC: Percent inhibition of human HepG2 cell line. Test compounds present at 10uM.

Broadly, the Inhibition is how much of the control response was suppressed. `NC1=NC(c2ccccc2)(c2ccccc2)C(=O)N1CCCCc1ccccc1.O=CO`: the Inhibition is 96% in the test on Plasmodium falciparum [1], 81% in the test on Plasmodium falciparum [2] and 14% in the test with HepG2.

`Cc1cccc(-c2cccc3c(NC(=O)N4CCc5cc6nccc(N7CCN8CCC[C@H]8C7)c6cc54)cccc23)n1.Cl`: the Inhibition in the test on Plasmodium falciparum [1] is 94%; with Plasmodium falciparum [2], 68%; in the test on HepG2, 14%.

Regarding `CCCn1c(=N)c(C(=O)NCCc2ccccc2)cc2c(=O)n3cccc(C)c3nc21`, the Inhibition in the test on Plasmodium falciparum [1] is reported as 100%; with Plasmodium falciparum [2], 64%; in the test with HepG2, 8%.

As for `Cc1ccc(NC(=O)NC2CCN(c3ccnc4cc(Cl)ccc34)C2)cc1.O=C(O)C(F)(F)F` (stereo not given), the results for the Inhibition in the test on Plasmodium falciparum [1], in the test on Plasmodium falciparum [2] and in the test with HepG2 were 100%, 96% and 19%, respectively.

With `N#Cc1ccc(C(=O)Nc2ccc(Cl)c(N3CCN(CCc4ccccc4)CC3)c2)cc1.O=C(O)C(F)(F)F`, the Inhibition is reported as 90% in the test with Plasmodium falciparum [1], 35% in the test on Plasmodium falciparum [2] and 5% in the test on HepG2.

On to `CCCCOc1ccccc1C(=O)NCc1csc(-c2ccccc2)n1`, for which the Inhibition in the test on Plasmodium falciparum [1] was found to be 93%; in the test with Plasmodium falciparum [2], 91%; in the test on HepG2 it was 17%.

As for `CCNc1cc(C(=O)N[C@@H](Cc2ccccc2)[C@H](O)CNC(C)(C)c2cccc(OC)c2)cc(N2CCCC2=O)c1.O=CO`, the values for the Inhibition with Plasmodium falciparum [1], in the test on Plasmodium falciparum [2] and with HepG2 were 100%, 99% and 0%, respectively.

For `Cn1c(Cc2ccccc2)nnc1Sc1ccc(C#N)c([N+](=O)[O-])c1`, the Inhibition in the test on Plasmodium falciparum [1] was 93%; in the test with Plasmodium falciparum [2], 29%; in the test with HepG2, 0%.

`CN(Cc1cccc(F)c1)C1CCN(c2cc(NC(=O)c3cccc(F)c3)ccn2)CC1.O=C(O)C(F)(F)F`: the values for the Inhibition in the test with Plasmodium falciparum [1], in the test with Plasmodium falciparum [2] and in the test with HepG2 were 94%, 13% and 12%, respectively.

For the compound `O=C(NCc1cccs1)[C@H](Cc1ccccc1)Nc1ccnc(NCC2CCCCC2)n1.O=C(O)C(F)(F)F`, the Inhibition came out at 83% in the test with Plasmodium falciparum [1], 67% in the test on Plasmodium falciparum [2] and 5% with HepG2.

As to `O=C(O)C(F)(F)F.c1cc(CN2CCN(c3ccncc3)CC2)cc(-c2ccc(-c3nc4ccccc4[nH]3)cc2)c1`, the figures for the Inhibition in the test on Plasmodium falciparum [1], in the test with Plasmodium falciparum [2] and in the test on HepG2 were 100%, 100% and 60%, respectively.

On to `CN(C)CCNC(=O)c1ccc(-c2cnc3ccc(NCc4ccc(Cl)c(Cl)c4)nn23)cc1`, for which the Inhibition in the test with Plasmodium falciparum [1] is reported as 98%; with Plasmodium falciparum [2], 98%; with HepG2, 60%.

With `CC(=O)Oc1c(C2CCN(CCCCNC(=O)c3ccc(NC(=O)c4ccc(Cl)cc4)cc3)CC2)ccc2ccccc12`, the Inhibition in the test with Plasmodium falciparum [1] amounted to 100%; with Plasmodium falciparum [2], 92%; in the test on HepG2, 24%.

Turning to `FC(F)(F)c1ccc2[nH]ccc(=NN=CC=Cc3ccccc3)c2c1`, the Inhibition in the test with Plasmodium falciparum [1] was 82%; in the test on Plasmodium falciparum [2], 9%; in the test on HepG2 it was 0%.

With `COC(=O)c1ccc(C2OC3(C(=O)c4ccccc4C3=O)C(OC)=C2Cl)cc1C(C)=O` (stereo not given), the values for the Inhibition with Plasmodium falciparum [1], with Plasmodium falciparum [2] and in the test with HepG2 were 99%, 85% and 0%, respectively.

For the compound `COc1cc(CCN(C)Cc2ccc(OC)c(OC)c2)ccc1NC(=O)c1cccc2c(O)c3cccc(F)c3nc12`, the Inhibition in the test on Plasmodium falciparum [1] worked out at 100%; with Plasmodium falciparum [2], 26%; in the test with HepG2, 14%.

Turning to `Cc1cccc2nc(-c3cccc(-c4ccc(CN5CCN(CCO)CC5)cc4)c3)[nH]c12.O=C(O)C(F)(F)F`, the results for the Inhibition in the test with Plasmodium falciparum [1], with Plasmodium falciparum [2] and in the test with HepG2 were 100%, 63% and 12%, respectively.

Regarding `C[C@@H](CC1CCCCC1)NCc1cccc(NS(=O)(=O)c2ccc(O)c(-c3ccno3)c2)c1.Cl`, the Inhibition in the test on Plasmodium falciparum [1] is given as 88%; with Plasmodium falciparum [2], 4%; in the test on HepG2, 0%.

Consider `CN(c1ccc(NC(=O)c2cccc(F)c2)cc1)C1CCCN(Cc2cccc(O)c2)C1.O=C(O)C(F)(F)F` (stereo not given), for which the figures for the Inhibition in the test with Plasmodium falciparum [1], in the test with Plasmodium falciparum [2] and in the test with HepG2 were 85%, 2% and 13%, respectively.

As to `Oc1ccc2nc(Nc3ccccc3)nc(NCCc3ccccc3)c2c1`, the results for the Inhibition in the test on Plasmodium falciparum [1], in the test on Plasmodium falciparum [2] and in the test with HepG2 were 100%, 100% and 20%, respectively.

Take `Oc1c(C(Nc2nc3ccccc3s2)c2ccc(OC(F)F)cc2)ccc2cccnc12` (stereo not given): the values for the Inhibition in the test on Plasmodium falciparum [1], in the test on Plasmodium falciparum [2] and with HepG2 were 92%, 85% and 62%, respectively.

Regarding `Cl.O=C(NC1CCN(CC2(c3ccc(Cl)cc3)CCCCC2)CC1)c1cc[nH]n1`, the Inhibition in the test with Plasmodium falciparum [1] is listed as 98%; in the test with Plasmodium falciparum [2] it was 96%; with HepG2 it was 0%.

With `Cc1cc(CN2CC[C@H](NC(=O)c3ccc(Cl)c(Cl)c3)C2)ccc1OCCN1CCCC1.O=C(O)C(F)(F)F`, the figures for the Inhibition in the test with Plasmodium falciparum [1], with Plasmodium falciparum [2] and in the test on HepG2 were 100%, 92% and 56%, respectively.

Turning to `CS(=O)(=O)Nc1cccc(-c2cnc3[nH]cc(-c4cc(N)cc(C(=O)O)c4)c3c2)c1`, the Inhibition was 96% with Plasmodium falciparum [1], 96% with Plasmodium falciparum [2] and 40% with HepG2.

Turning to `Cc1cccc2nc(-c3ccc(-c4cccc(NC(=O)Nc5ccsc5)c4)s3)[nH]c12`, the Inhibition in the test with Plasmodium falciparum [1] is 100%; in the test on Plasmodium falciparum [2] it was 29%; in the test with HepG2 it was 30%.

As for `Cc1cccc2nc(-c3ccc(-c4cccc(CN5CCCC5CN)c4)cc3)[nH]c12.O=C(O)C(F)(F)F` (stereo not given), the figures for the Inhibition in the test with Plasmodium falciparum [1], in the test on Plasmodium falciparum [2] and with HepG2 were 91%, 32% and 7%, respectively.

Take `COc1ccc(CCOc2c(C)nc(N)nc2N)cc1OC.Cl`: the Inhibition is on record as 96% in the test on Plasmodium falciparum [1], 22% in the test with Plasmodium falciparum [2] and 66% in the test with HepG2.

As to `Cc1cc(NCC2CCN(CC3CCCCC3)C2)nc(Nc2ccc(Cl)cc2)n1` (stereo not given), the Inhibition in the test with Plasmodium falciparum [1] stood at 100%; in the test on Plasmodium falciparum [2] it was 74%; in the test on HepG2, 2%.

`CCNc1cc(C(=O)N[C@@H](Cc2ccccc2)[C@H](O)CNC(C)(C)CSCC(C)C)cc(N2CCCC2=O)c1`: the Inhibition was found to be 100% in the test with Plasmodium falciparum [1], 97% in the test on Plasmodium falciparum [2] and 0% in the test with HepG2.

Regarding `Cc1cc(-c2nc3cc(C(=N)N)ccc3[nH]2)c(C)cc1-c1nc2cc(C(=N)N)ccc2[nH]1.Cl`, the Inhibition came out at 96% in the test on Plasmodium falciparum [1], 97% in the test with Plasmodium falciparum [2] and 0% in the test on HepG2.

Source of the values: ChEMBL document CHEMBL1157539, “Thousands of chemical starting points for antimalarial lead identification” (Nature, 2010).
